# p53 reactivator – re-activators of mutant p53; H1299 p53-A138V BP100-luciferase reporter, luminescence, 24 h; Potency, µM (top dose mostly 92.2 µM), for inactives: at the highest dose activity change, positive = activation, actives largely listed as activators; actives 0.063% (n = 320,000); also: potency is read from the fitted curve at half-maximal effect; % of control where 0% means no effect; nearly all actives have a fitted effect of over 45% in size
#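 H1299 (p53-null), stable ts p53-A138V + BP100-Luc; 1000 cells/well, Opti-MEM/10% FBS; cpd 4 pt, 1:5; 24 h, 37 deg C, 5% CO2; detection reagent 10 min RT; luminescence.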
# LDHA block – inhibitors of human lactate dehydrogenase A. actives 0.15% (n = 480,000). activity change, % (values are at about 110 or 230 µM). P00338. purified LDHA, NADH/diaphorase-resazurin fluorescence; stronger effect = lower value; in the data active = activity change below about -30%; inconclusive = mostly about -25% to -30%;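 also: plate controls were DMSO wells for no effect and wells without enzyme for full effect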
#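 Human LDH5 (2 nM) was incubated with 0.06 mM NADH and 0.2 mM pyruvate for 5 min at room temperature in Tris pH 7.4. Remaining NADH was coupled through diaphorase/resazurin, and resorufin fluorescence was read at 0 and 20 min.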
# GLP1R inv ag – inverse agonists of human GLP-1 receptor. HEK293 GLP-1R CRE-luciferase, luminescence, 24 h; GLP-1R form is constitutively active. Potency, µM (series often up to 38.3 µM), inactives show top-dose activity change, negative = inhibition, hits mostly inhibitors. actives 1.6% (n = 410,000); also: potency is read from the fitted curve at half-maximal effect; % is scaled to controls: 0 for no effect and ±100 for the full control effect; nearly all actives have a fitted effect of over 55% in size
# Target sequence (P43220 whole entry, looked up): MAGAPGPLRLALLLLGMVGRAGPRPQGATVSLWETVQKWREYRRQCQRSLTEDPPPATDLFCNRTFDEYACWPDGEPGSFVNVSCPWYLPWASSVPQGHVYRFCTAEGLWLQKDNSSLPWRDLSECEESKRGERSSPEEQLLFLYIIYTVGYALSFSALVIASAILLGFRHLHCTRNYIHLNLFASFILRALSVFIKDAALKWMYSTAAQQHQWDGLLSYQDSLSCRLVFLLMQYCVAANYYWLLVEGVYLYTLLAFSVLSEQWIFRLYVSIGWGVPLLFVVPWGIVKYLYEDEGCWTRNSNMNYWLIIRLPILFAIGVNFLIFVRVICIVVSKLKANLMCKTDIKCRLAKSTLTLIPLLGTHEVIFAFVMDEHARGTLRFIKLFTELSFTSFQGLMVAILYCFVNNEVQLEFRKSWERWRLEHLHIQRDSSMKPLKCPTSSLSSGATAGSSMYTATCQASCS
#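 qHTS in 1536-well format: reporter HEK293 cells expressing constitutive GLP-1R activity in DMEM + 10% Nu serum, 24 hr with compounds at 37 deg C, luminescence read after 12 min with detection reagent.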
# GLP1R ag – activates the human GLP-1 receptor. HEK293 GLP-1R CRE-luciferase, luminescence, 4-6 h; cells express a hypersensitive GLP-1R form. Potency, µM (highest dose often 45.6 µM), inactives show at the highest dose activation, actives largely listed as activators. actives 0.007% (n = 380,000). AID 624172; also: potency is read from the fitted curve at half-maximal effect; % of control where 0% means no effect
# ClpP mod – qHTS Assay for Activators of ClpP; Potency, µM (highest dose often 57.5 µM), for the others: top-dose activity change, negative = active; AID 651965, 2013; ATP-dependent Clp protease proteolytic subunit (Bacillus subtilis (strain 168)), P80244; purified B. subtilis ClpP, FRET peptide cleavage, 20 min; actives 1.9% (n = 340,000); active = well fitted falling curve with a large enough effect; inconclusive = small, poorly fitted or top-dose-only effect; inactive = no such curve, though single readings can be large or run the other way; also: potency is read from the fitted curve at half-maximal effect; the source files actives as falling curves though it sought activators and does not explain the sign; nearly all actives have a fitted effect of over 65% in size
#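 FRET quenching reversal measured ClpP activation: 10 microg/mL B. subtilis ClpP at pH 8 with the FRET-FV decapeptide, read at 430 nm after 320 nm excitation. The 20-min minus 0-min signal was scaled between DMSO/no-enzyme wells and ADEP (5.8 microM final).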
# HEK293 tox – cytotoxic in the GLP-1 receptor inverse agonist counter-screen; HEK293 cAMP-luciferase reporter cells, luminescence, 24 h; Potency, µM (highest dose often 38.3 µM), for the others: at the top dose activity change, negative = inhibition, actives largely listed as inhibitors; actives 0.13% (n = 410,000);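 also: loss of luciferase light is scored as toxicity; potency is read from the fitted curve at half-maximal effect; % is scaled to controls: 0 for no effect and ±100 for the full control effect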
#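 Here, cytotoxicity is scored as loss of luminescence. The MLSMR collection was tested on cells seeded in medium containing 10% Nu serum, with a 24 hr compound exposure preceded by 12 hours of culture.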
# Active calls of the source: *; i = inactive; ? = inconclusive; nt = no result given. Shown are actives, neighbours in structure and some others; about 2.9% of the full set was active somewhere. Unless noted, calls follow the shape of the dose curve; as a rule, active = well fitted curve in the direction sought with a large enough effect; inconclusive = small, poorly fitted or top-dose-only effect, or another doubt; inactive = no such curve, though single readings can be large; an effect the other way counts as inactive or inconclusive.
SMILES,p53 reactivator,LDHA block,GLP1R inv ag,GLP1R ag,ClpP mod,HEK293 tox
CNC(=S)N/N=C/c1cccc(OCc2ccccc2F)c1,15.6%,-3.4,?,22.3%,0.3%,?
CCOC(=O)c1cnc2c(-c3ccc(Cl)cc3)cnn2c1C,10.7%,-5.1,27.7%,2.1%,nt,10.8%
O=C(OCC(=O)N(Cc1ccccc1)Cc1ccccc1)c1ccccc1NCCO,-0.9%,2.1,5.62µM*,18.3%,nt,3.8%
CC1(C)C[C@@H]1C(=O)N/C(=C\CCCCSC[C@H](N)C(=O)O)C(=O)O,2.4%,-9.0,0.6%,-2.5%,2.1%,4.5%
Cc1cccc(C)c1NC(=O)C(c1ccc(C(F)(F)F)cc1)n1c(=O)c(-c2cc3ccccc3[nH]2)nc2ccccc21 (configuration not stated),nt,-3.1,?,nt,18.1%,i
COc1cccc(N=Nc2c(=O)[nH]n3c(=O)c4c([nH]c23)CCC4)c1,9.5%,1.6,11.5%,-2.6%,-11.5%,?
CCCCOC(=O)COc1cc(O)c2c(=O)cc(-c3ccccc3)oc2c1,nt,8.6,nt,nt,nt,nt
O=C(O)c1ccc2nc(C(F)(F)F)[nH]c2c1,-6.6%,0.0,1.0%,-13.1%,-0.8%,6.6%
COc1ccccc1C(=O)Nc1ccc(-c2cc(C(F)(F)F)nn2-c2ccccc2)cc1,nt,0.1,5.62µM*,nt,22.4µM*,?
CCCCOC(=O)Cn1cnc2ccc(Br)cc2c1=O,0.0%,-4.2,-5.9%,5.5%,-0.4%,-9.5%
O=C1OC(Nc2ccc(Br)cn2)c2ccccc21 (configuration not stated),-1.1%,-6.3,13.1%,0.2%,-2.3%,1.7%
Cc1ccc2nc(NC(=O)Cc3cccs3)sc2c1,21.2%,-3.7,-9.9%,-16.7%,-0.1%,0.1%
S=C(NCc1ccccc1)NNc1ccccc1,3.5%,7.9,10µM*,0.8%,-6.8%,8.91µM*
CCN(Cc1nc2ccccc2c(=O)[nH]1)C(=O)COc1ccccc1-c1ccccc1,-5.3%,4.0,11.2µM*,-4.7%,-2.5%,?
Oc1ccccc1-c1cc(C(F)(F)C(F)F)nc(-c2ccccc2)n1,9.3%,-4.9,7.7%,-1.5%,-0.2%,1.6%
CCOC(=O)c1c(NC(=O)CSc2nnc(-c3c[nH]c4ccccc34)n2CCOC)sc2c1CCCC2,-2.8%,-1.9,11.2µM*,-1.0%,-6.2%,-12.9%
COc1cc2[nH]c(=O)n(CCCCCC(=O)NCCCN3CCC(C)CC3)c(=O)c2cc1OC,-6.9%,-3.0,44.7%,-5.4%,15.8µM*,2.4%
CCCCCCn1c(/C=C/c2ccccc2)nc2ccccc21,nt,2.9,?,nt,4.0%,-2.0%
CCN(CC)CCN(Cc1cc2cc3c(cc2[nH]c1=O)OCCO3)C(=O)NC1CCCCC1,28.9%,-1.1,-7.1%,18.5%,25.1µM*,?
CCCc1cc(C(=O)Nc2ccc(C(=O)c3ccc(F)cc3)cc2)n(C)n1,-12.6%,-0.5,8.91µM*,-2.7%,-2.2%,-4.3%
CCCN(CCC)Cc1c(C(=O)N/N=C/C(C)=C\c2ccccc2)nnn1-c1nonc1N,6.8%,2.7,2.82µM*,2.7%,nt,-14.0%
CC1(C)OC(=O)N(c2ccccn2)C1(C)O (configuration not stated),2.6%,0.7,-3.6%,0.3%,-1.0%,-4.1%
Nc1nc(-c2cccnc2)nn1S(=O)(=O)c1ccccc1,nt,-7.4,38.3%,5.2%,35.5µM*,22.5%
COc1cc(-c2cc(-c3ccccc3)nc(SCC(=O)Nc3nccs3)c2C#N)cc(OC)c1OC,-4.5%,-3.7,20.4%,12.5%,25.1µM*,87.1%
Cc1ccc(C)c(Nc2nc3c(S(=O)(=O)c4ccc(Br)cc4)nnn3c3ccsc23)c1,nt,-2.2,0.6%,nt,28.2µM*,-0.2%
